The target in the assay is E3 ubiquitin-protein ligase XIAP (Homo sapiens) (UniProt P98170). Kind of assay: XIAP binders, primary screen, biophysical, small-molecule microarray, fluorescence 635 nm (AID 1181).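 Note: score merges 667 nm emission and signal to noise over triplicate slides.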 Conditions: small-molecule microarray binding, higher = more signal.
Chain of E3 ubiquitin-protein ligase XIAP (Homo sapiens) (P98170 whole entry, looked up): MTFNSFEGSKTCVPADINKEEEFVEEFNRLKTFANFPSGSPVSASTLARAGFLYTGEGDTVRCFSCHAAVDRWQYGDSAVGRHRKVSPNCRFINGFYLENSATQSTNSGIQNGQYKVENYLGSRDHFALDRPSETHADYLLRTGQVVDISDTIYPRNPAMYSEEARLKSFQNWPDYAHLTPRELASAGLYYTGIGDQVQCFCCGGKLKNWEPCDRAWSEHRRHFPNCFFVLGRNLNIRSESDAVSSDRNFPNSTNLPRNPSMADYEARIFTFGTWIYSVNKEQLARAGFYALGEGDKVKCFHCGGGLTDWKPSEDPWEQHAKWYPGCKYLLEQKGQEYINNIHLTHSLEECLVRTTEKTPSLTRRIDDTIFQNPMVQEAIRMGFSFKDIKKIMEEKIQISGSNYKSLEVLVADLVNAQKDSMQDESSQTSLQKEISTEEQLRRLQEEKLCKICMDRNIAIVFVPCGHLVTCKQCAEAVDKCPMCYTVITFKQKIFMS
Regarding `C=CCN1C(=O)[C@@]2(O[C@@H](CCO)[C@H]([Si](C)(C)c3ccc(OC)cc3)[C@H]2C)c2cc(NC(=O)[C@H](C)O)ccc21`, the composite z-score is 0.555. As to `COC(=O)[C@@]1(Cc2ccc(OC)cc2)[C@H]2c3cc(C(=O)N4CCCC4)n(CCF)c3C[C@H]2CN1C(=O)c1ccccc1`, the composite z-score is -0.0471.

Take `O=C1N(Cc2ccccc2)c2ccccc2[C@H]2OC(c3ccc(OCCCO)cc3)=N[C@@]12CCS(=O)(=O)c1ccccc1`: the composite z-score is 0.12.

With `CC(=O)NCCCC[C@@H]1NC(=O)[C@@H]2C[C@H](C(=O)NCCCC[N+](C)(C)C)[C@H](c3cccc(OCCO)c3)N2C1=O`, the composite z-score is 0.142. The compound `COCCCNC(=O)[C@@]1(Cc2ccccc2I)c2ccccc2C(=O)N(Cc2ccccc2Cl)[C@H]1c1ccc(CO)cc1` gave a composite z-score of 0.186. As for `COCCCNC(=O)[C@@]1(Cc2ccccc2CN=[N+]=[N-])N=C(c2ccc(OCCCO)cc2)O[C@H]1c1ccccc1N=[N+]=[N-]`, the composite z-score is -0.0592. As for `NCCCCCCNC(=O)[C@H]1C[C@H]2C(=O)N3CCC[C@H]3C(=O)N2[C@H]1c1ccc(O)cc1`, the figure is -0.223; as for `C=C(/C(=C/C[C@@H](OC(=O)c1ccncc1)c1cccc(OCCO)c1)c1cc(C(=O)OC)ccc1OC)C(C)C`, -0.107. As to `CN1C(=O)C2C=CC(C(O)COCc3ccccc3)N(Nc3ccccc3)C2C1=O` (stereo not drawn), the composite z-score amounted to 0.267. Regarding `C=C[C@@H](O)[C@H]1CC(c2ccccc2)=NO1`, the composite z-score was -0.0473. As for `COC(=O)[C@@]1(Cc2ccc(OC)cc2)[C@H]2c3cc(C(=O)N(C)C)n(CCF)c3C[C@H]2CN1C(=O)c1ccccc1`, the figure is -0.0592. As for `C=CCC(OC(C)=O)[C@@H]1[C@@H](N(Cc2ccc(-c3cccc(C(F)(F)F)c3)o2)C(=O)c2cccc3ccccc23)c2cc(OCCCO)ccc2N1C(=O)c1ccc(-c2ccccc2)cc1` (stereo partly drawn), the figure is -0.031; as for `COc1cc(NN2C(C(O)c3ccc(I)cc3)C=CC3C(=O)N(C)C(=O)C32)cc(OC)c1OC` (stereo not drawn), 0.346.

`C=CCC(OC(C)=O)[C@@H]1[C@@H](N(Cc2cccc3ccccc23)C(=O)Cc2ccc(F)cc2)c2cc(OCCCO)ccc2N1C(=O)Cc1ccc(OC)cc1` (stereo partly drawn) displayed a composite z-score of -0.01. As for `C=CCOC(=O)[C@@H]1[C@H]2C(=O)O[C@H](c3ccccc3)[C@H](c3ccccc3)N2[C@H](c2ccc(OCCOC(=O)[C@H]3C[C@H]4C(=O)N[C@@H](Cc5ccccc5)C(=O)N4[C@H]3c3cccc(OCCO)c3)cc2)[C@@]12C(=O)Nc1ccc(I)cc12`, the figure is -0.128; as for `CC(C)c1ccc(NN2C(C(O)c3cccs3)C=CC3C(=O)N(c4ccccc4)C(=O)C32)cc1` (stereo not drawn), 0.44. As for `CC1CC/C=C\[C@H]2OC34C=CCN(Cc5ccccc5)C(=O)[C@H]3N(CCO)C(=O)[C@@H]4C2C(=O)O1` (stereo partly drawn), the figure is -0.147; as for `COCCOC(=O)N1C(=O)[C@@]2(c3cc(C#CC4(O)CCCCCC4)ccc31)[C@H](C(=O)N1CCc3cc(OC)c(OC)cc3C1)[C@H]1C(=O)O[C@H](c3ccccc3)[C@H](c3ccccc3)N1[C@@H]2c1ccccc1OCCO`, 0.0297; as for `COc1ccc([Si](C)(C)[C@H]2[C@H](CC(=O)N3CCC[C@H]3CO)O[C@@]3(C(=O)N(Cc4ccc(N5C(=O)c6cccc7cccc5c67)cc4)c4ccccc43)[C@@H]2C)cc1`, -0.392. Consider `C=C(C(=O)CC[C@H](OC(=O)c1cccnc1)c1ccc(OCCO)cc1)C(C)C`, for which the composite z-score stood at 0.158. Regarding `COC(=O)[C@@]1(Cc2ccccc2)[C@H]2c3cc(C(=O)N4CCCC4)n(CCO)c3C[C@H]2CN1C(=O)c1ccccc1`, the composite z-score turned out to be 0.202.

The compound `C=CCNC(=O)[C@H]1[C@@H]2C(=O)O[C@@H](c3ccccc3)[C@@H](c3ccccc3)N2[C@@H](c2ccc(OCCO)cc2)[C@]12C(=O)N(C(=O)OCCOC)c1ccc(C#CC3=CCCCC3)cc12` gave a composite z-score of -0.0727. With `O=C1C2C=CC(C(O)c3cccc4ccccc34)N(Nc3ccccc3)C2C(=O)N1c1ccccc1` (stereo not drawn), the composite z-score is 0.197. Regarding `Cc1ccc(S[C@]2(C(=O)O)CC(=O)N(C3CCCCC3)[C@@H]2c2ccc(CO)cc2)cc1`, the composite z-score was -0.0031. As for `CC(=O)NCCCC[C@@H]1NC(=O)[C@H]2C[C@@H](C(=O)NCCCCCN)[C@@H](c3cccc(OCCO)c3)N2C1=O`, the figure is -0.02. As for `C=C(CCCC)/C(=C/C[C@@H](OC(=O)c1ccncc1)c1ccccc1OCCO)c1cc(C(=O)OC)ccc1OC`, the composite z-score is 0.057. As for `C=CC[C@]1(C(=O)N2CCOCC2)N=C(c2ccc(OCCCO)cc2)O[C@H]1c1ccccc1CN=[N+]=[N-]`, the figure is 0.208; as for `C=C(C)[C@@H]1CC=C(C(O)C2C=CC3C(=O)N(C4CCCCC4)C(=O)C3N2Nc2ccc(OC)cc2)CC1` (stereo partly drawn), 0.356.

The values above are taken from PubChem BioAssay.
